Reference: PubChem BioAssay AID1159580 (chemical genetic matrix, 2015)
The whole screen tested about 5,500 compounds, of which about 2,000 (36%) were called active. Another 18% or so got no clear call; they are omitted. Rule as the data show it: active = normalized growth mostly below about 0.91 (no sharp cut-off); inconclusive = no clear call, values can overlap the other calls; inactive = mostly above about 0.92. Some of the results follow.

Experiment: chemical genetic growth profiling, strain panel (AID 1159580);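 also: tested at 20 µM; growth read once vehicle control cultures reached saturation at 30 °C; 1 = growth at the plate median or of vehicle wells; lower values mean less growth of the strain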
Settings: growth OD

Measured: normalized growth

COc1cc2c(cc1OC)[C@@H]1C(=O)c3ccc4c(c3O[C@@H]1CO2)CC(C(C)C)O4 (stereo partly drawn)
inactive: S. cerevisiae deletion strains, locus YKL009W, strain mrt4, hits give low values 1.01 | S. cerevisiae deletion strains, locus YKL068W, hits give low values 0.999 | S. cerevisiae deletion strains, locus YKL085W, strain MDH1 (second series), hits give low values 0.999 | S. cerevisiae deletion strains, locus YKL085W, strain MDH1, hits give low values 0.999 | S. cerevisiae deletion strains, locus YKL160W, strain elf1, hits give low values 0.978 | S. cerevisiae deletion strains, locus YKL190W, strain CNB1, hits give low values 0.998 | S. cerevisiae deletion strains, locus YKR026C, strain gcn3, hits give low values 0.991 | S. cerevisiae deletion strains, locus YKR091W, strain srl3, hits give low values 0.997 | S. cerevisiae deletion strains, locus YLL001W, strain dnm1, hits give low values 0.943 | S. cerevisiae deletion strains, locus YLL026W, hits give low values 0.98 | S. cerevisiae deletion strains, locus YLL041C, strain sdh2, hits give low values 1 | S. cerevisiae deletion strains, locus YLR027C, strain aat2, hits give low values 0.935 | S. cerevisiae deletion strains, locus YLR039C, strain RIC1, hits give low values 0.849 | S. cerevisiae deletion strains, locus YLR058C, strain SHM2, hits give low values 0.987 | S. cerevisiae deletion strains, locus YLR102C, strain apc9, hits give low values 1.01 | S. cerevisiae deletion strains, locus YLR113W, strain HOG1, hits give low values 1.02 | S. cerevisiae deletion strains, locus YLR221C, strain rsa3, hits give low values 0.966 | S. cerevisiae deletion strains, locus YLR258W, strain gsy2, hits give low values 0.985 | S. cerevisiae deletion strains, locus YLR262C, strain YPT6 (second series), hits give low values 0.897 | S. cerevisiae deletion strains, locus YLR262C, strain YPT6, hits give low values 0.822 | S. cerevisiae deletion strains, locus YLR268W, strain sec22, hits give low values 0.976 | S. cerevisiae deletion strains, locus YLR320W, strain mms22, hits give low values 0.923 | S. cerevisiae deletion strains, locus YLR330W, strain CHS5, hits give low values 1 | S. cerevisiae deletion strains, locus YLR342W, strain FKS1 (second series), hits give low values 0.999 | S. cerevisiae deletion strains, locus YLR342W, strain FKS1, hits give low values 0.975 | S. cerevisiae deletion strains, locus YLR357W, strain rsc2, hits give low values 0.958 | S. cerevisiae deletion strains, locus YLR370C, strain arc18, hits give low values 0.984 | S. cerevisiae deletion strains, locus YLR371W, strain rom2, hits give low values 1 | S. cerevisiae deletion strains, locus YLR384C, strain iki3, hits give low values 0.981 | S. cerevisiae deletion strains, locus YLR418C, strain cdc73, hits give low values 0.921 | S. cerevisiae deletion strains, locus YML016C, strain PPZ1, hits give low values 1 | S. cerevisiae deletion strains, locus YML032C, strain rad52, hits give low values 1 | S. cerevisiae deletion strains, locus YML120C, strain ndi1, hits give low values 0.986 | S. cerevisiae deletion strains, locus YML124C, strain tub3, hits give low values 0.999 | S. cerevisiae deletion strains, locus YMR058W, strain fet3, hits give low values 0.983 | S. cerevisiae deletion strains, locus YMR078C, strain ctf18, hits give low values 0.996 | S. cerevisiae deletion strains, locus YMR125W, strain sto1, hits give low values 0.99 | S. cerevisiae deletion strains, locus YMR129W, hits give low values 0.979 | S. cerevisiae deletion strains, locus YMR205C, strain PFK2, hits give low values 0.924 | S. cerevisiae deletion strains, locus YMR223W, strain ubp8, hits give low values 1 | S. cerevisiae deletion strains, locus YMR231W, strain pep5, hits give low values 0.992 | S. cerevisiae deletion strains, locus YMR263W, strain SAP30, hits give low values 1 | S. cerevisiae deletion strains, locus YMR307W, strain GAS1, hits give low values 0.872 | S. cerevisiae deletion strains, locus YNL067W, strain RPL9B, hits give low values 0.993 | S. cerevisiae deletion strains, locus YNL071W, strain lat1, hits give low values 0.93 | S. cerevisiae deletion strains, locus YNL183C, strain NPR1, hits give low values 0.983 | S. cerevisiae deletion strains, locus YNL209W, strain ssb2, hits give low values 0.995 | S. cerevisiae deletion strains, locus YNL233W, strain BNI4, hits give low values 0.986 | S. cerevisiae deletion strains, locus YNL248C, strain rpa49, hits give low values 0.98 | S. cerevisiae deletion strains, locus YNL250W, strain rad50, hits give low values 1 | S. cerevisiae deletion strains, locus YNL271C, strain bni1, hits give low values 1.02 | S. cerevisiae deletion strains, locus YNL298W, strain CLA4, hits give low values 1.01 | S. cerevisiae deletion strains, locus YNL307C, strain MCK1, hits give low values 0.986 | S. cerevisiae deletion strains, locus YNL322C, strain KRE1 (second series), hits give low values 0.985 | S. cerevisiae deletion strains, locus YNR049C, strain mso1, hits give low values 0.997 | S. cerevisiae deletion strains, locus YNR052C, strain pop2, hits give low values 1.01 | S. cerevisiae deletion strains, locus YOL006C, strain TOP1, hits give low values 0.897 | S. cerevisiae deletion strains, locus YOL012C, strain htz1 1.16 | S. cerevisiae deletion strains, locus YOL147C, strain pex11, hits give low values 0.999 | S. cerevisiae deletion strains, locus YOR001W, strain rrp6, hits give low values 0.966 | S. cerevisiae deletion strains, locus YOR061W, strain CKA2, hits give low values 0.998 | S. cerevisiae deletion strains, locus YOR069W, strain VPS5, hits give low values 1.01 | S. cerevisiae deletion strains, locus YOR070C, strain gyp1, hits give low values 0.961 | S. cerevisiae deletion strains, locus YOR080W, strain dia2, hits give low values 0.974 | S. cerevisiae deletion strains, locus YOR083W, strain WHI5, hits give low values 0.98 | S. cerevisiae deletion strains, locus YOR106W, strain vam3, hits give low values 1.02 | S. cerevisiae deletion strains, locus YOR136W, strain idh2, hits give low values 1 | S. cerevisiae deletion strains, locus YOR144C, strain elg1, hits give low values 0.992 | S. cerevisiae deletion strains, locus YOR184W, strain ser1, hits give low values 0.925 | S. cerevisiae deletion strains, locus YOR231W, strain MKK1, hits give low values 1.05 | S. cerevisiae deletion strains, locus YOR265W, strain rbl2, hits give low values 0.989 | S. cerevisiae deletion strains, locus YOR270C, strain vph1, hits give low values 0.939 | S. cerevisiae deletion strains, locus YOR290C, strain snf2, hits give low values 0.989 | S. cerevisiae deletion strains, locus YOR316C, strain cot1, hits give low values 0.999 | S. cerevisiae deletion strains, locus YPL051W, strain arl3, hits give low values 0.941 | S. cerevisiae deletion strains, locus YPL055C, strain LGE1, hits give low values 0.929 | S. cerevisiae deletion strains, locus YPL078C, strain atp4, hits give low values 0.982 | S. cerevisiae deletion strains, locus YPL106C, strain sse1, hits give low values 1 | S. cerevisiae deletion strains, locus YPL240C, strain hsp82, hits give low values 1.01 | S. cerevisiae deletion strains, locus YPL241C, strain CIN2, hits give low values 1 | S. cerevisiae deletion strains, locus YPL256C, strain CLN2, hits give low values 1.05 | S. cerevisiae deletion strains, locus YPR119W, strain clb2, hits give low values 1 | S. cerevisiae deletion strains, locus YPR141C, strain kar3, hits give low values 1 | S. cerevisiae deletion strains, locus YPR163C, strain tif3, hits give low values 1.01 | S. cerevisiae deletion strains, locus YPR167C, strain met16, hits give low values 1 | S. cerevisiae deletion strains, strain wtn01, hits give low values 1.01 | S. cerevisiae strains, strain wild type, hits give low values 0.987
active: S. cerevisiae deletion strains, locus YKR001C, strain vps1, hits give low values 0.849
